Assay results as given in PubChem BioAssay AID1159580 (chemical genetic matrix, 2015).
Screen size: about 5,500 compounds; about 2,000 (36%) were called active. About 18% were inconclusive and are not listed. No stated cut-off is given here; in the data, active means normalized growth mostly below about 0.91 (no sharp cut-off); inconclusive means no clear call, values can overlap the other calls; inactive means mostly above about 0.92. The list shows a part of the results.

Assay: chemical genetic growth profiling, strain panel (AID 1159580);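 further: tested at 20 µM; growth read once vehicle control cultures reached saturation at 30 °C; 1 = growth at the plate median or of vehicle wells; lower values mean less growth of the strain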
Conditions: S. cerevisiae deletion strains, growth OD

Measured: normalized growth

O=C(O)CP(=O)(O)O
inactive: locus YAL040C, strain CLN3, active compounds read low 1 | locus YCL061C, strain MRC1 (second series), active compounds read low 1 | locus YDR363W, strain ESC2, active compounds read low 1.01 | locus YER002W, strain NOP16, active compounds read low 1.01 | locus YGR229C, strain SMI1, active compounds read low 1.02 | locus YNL175C, strain NOP13, active compounds read low 1.02 | locus YNL197C, strain WHI3, active compounds read low 1.01 | locus YNL224C, strain SQS1, active compounds read low 0.993 | locus YNL322C, strain KRE1, active compounds read low 1.01 | locus YOR083W, strain WHI5 (second series), active compounds read low 1.01
